Tb PYK inh: inhibitors of Trypanosoma brucei pyruvate kinase; TbPYK enzyme, Kinase-Glo Plus ATP luminescence, 45 min; Potency, µM (series often up to 76.8 µM), for inactives: top-dose activity, negative = inhibition, actives largely listed as inhibitors; 0.12% of 410,000 active; AID 624173; further: potency means the concentration at half of the fitted maximal effect; on the % scale 0 is the no-effect control and ±100 the full control effect; nearly all actives have a fitted effect of over 50% in size
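ADP (130 uM final) triggers the TbPYK reaction after compound addition; incubation is 45 min at room temperature. Kinase-Glo Plus is then added and luminescence imaged. Normalized data are fitted to concentration-effect curves.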
LmPK inh: inhibitors of Leishmania mexicana pyruvate kinase; Q27686; Potency, µM (series often up to 57.5 µM), inactives show at the top dose activity change, negative = inhibition, hits mostly inhibitors; purified LmPK, Kinase-Glo ATP luminescence, 1 h; AID 1721; 0.37% of 290,000 active; further: potency means the concentration at half of the fitted maximal effect; on the % scale 0 is the no-effect control and ±100 the full control effect
Target sequence (Q27686 whole entry, looked up): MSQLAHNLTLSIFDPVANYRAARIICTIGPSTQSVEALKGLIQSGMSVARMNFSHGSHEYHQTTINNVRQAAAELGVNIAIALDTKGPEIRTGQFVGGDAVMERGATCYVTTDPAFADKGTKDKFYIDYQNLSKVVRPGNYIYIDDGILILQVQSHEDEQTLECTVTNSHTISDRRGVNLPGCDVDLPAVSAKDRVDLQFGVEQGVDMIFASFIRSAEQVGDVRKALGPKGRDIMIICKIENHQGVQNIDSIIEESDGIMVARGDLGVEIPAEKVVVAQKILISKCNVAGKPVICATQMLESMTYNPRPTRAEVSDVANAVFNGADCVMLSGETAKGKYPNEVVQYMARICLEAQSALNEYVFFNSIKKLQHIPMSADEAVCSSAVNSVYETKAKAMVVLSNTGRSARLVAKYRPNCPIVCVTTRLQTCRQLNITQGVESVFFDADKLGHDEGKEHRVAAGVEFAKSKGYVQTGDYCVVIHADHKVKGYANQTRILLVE
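ATP generated from ADP (0.1 mM) and PEP (0.5 mM) by 0.1 nM LmPK over 1 h at room temperature (pH 7.2 imidazole buffer) was detected by coupled luciferase luminescence. Values were normalized to uninhibited and no-enzyme wells.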
CHX counter: counter-screen for Shiga toxin inhibitors: cycloheximide protein synthesis inhibition. cell reporter, cycloheximide protein synthesis inhibition counterscreen. 12% of 300,000 active. max response, %; in the data active means max response mostly above about 13%, no sharp cut-off; inactive means mostly below about 14%; further: read at 38.3 µM for the half of the compounds with a filed dose; 0% is about no effect
NS1 inh: inhibitors of influenza NS1 protein function; Potency, µM (top dose mostly 46.1 µM), for inactives: at the top dose activity, positive = more growth; 0.4% of 270,000 active; AID 2326; calls by dose curve; further: potency means the concentration at half of the fitted maximal effect; actives are rising curves; nearly all actives have a fitted effect of over 50% in size
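In this qHTS, NS1 from influenza A is expressed in budding yeast, where it slows growth. Cells are switched from glucose to 2% galactose medium (pH 6.0, -URA), treated with compound, and growth recovery is read at OD600.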
SARS PLP yeast: SARS-CoV PLP inhibition in yeast; S. cerevisiae expressing SARS-CoV PLpro, growth rescue; Potency, µM (series often up to 32.9 µM), for the others: at the highest dose activity, positive = growth rescue, usual class: activators; 0.19% of 330,000 active; calls by dose curve; further: potency means the concentration at half of the fitted maximal effect; 0% is about no effect; nearly all actives have a fitted effect of over 55% in size
Shiga toxin inh: Shiga toxin inhibition; Vero cells, Shiga toxin protein synthesis inhibition reporter; inhibition, % at 38.7 µM; 9.2% of 290,000 active; AID 2315; in the data active means inhibition mostly above about 28%, no sharp cut-off; inactive means mostly below about 43%; further: 0% is about no effect
Numbers without * were called inactive; ? = inconclusive; . = no result given; + = active, no number; [ ] = remark or other dose. The full list was thinned out, with hits kept by preference. Unless noted, the call rests on the fitted dose curve; in most records, active means well fitted curve in the direction sought with a large enough effect; inconclusive means small, poorly fitted or top-dose-only effect, or another doubt; inactive means no such curve, though single readings can be large; an effect the other way counts as inactive or inconclusive.

SMILES	Tb PYK inh	LmPK inh	CHX counter	NS1 inh	SARS PLP yeast	Shiga toxin inh
COc1cc2ccccc2cc1C(=O)Nc1ccc(C)cc1	0%	1%	26*	-81%	-10%	75
O=C(O)CCCc1nc2ccccc2s1	-14%	4%	-2	-1%	1%	-3
O=C(Nc1nnc(-c2ccc3c(c2)CCCC3)o1)c1ccccc1	1%	-1%	20*	-36%	-20%	+
CNC(=O)c1c(NC(=O)c2ccco2)sc2c1CCC2	-9%	3%	31*	-24%	-4%	49
O=c1[nH]cnc2scc(-c3ccc(-c4ccccc4)cc3)c12	-1%	4%	29*	-2%	-7%	47
CC(C)c1nnc(NC(=O)c2nc(S(=O)(=O)Cc3ccc(F)cc3)ncc2Cl)s1	-4%	7%	59*	9%	0%	98*
CCOC(=O)c1cc(C#N)c(Oc2cccc(C(F)(F)F)c2)nc1-c1ccccc1	-10%	3%	0	6%	5%	25
C/C(=N\NC(=O)c1ccccc1Br)c1ccc(N2CCOCC2)cc1	2%	-3%	10	.	15%	35
O=C(C1CCCN(Cc2cccnc2)C1)N1CCCCC1 (centres undefined)	-18%	-7%	22*	-3%	7%	-13
O=C(Nc1ccccc1)C1Cc2ccccc2CN1C(=O)c1ccco1 (centres undefined)	-18%	2%	57*	17%	-2%	104
O=C(NNC(=O)c1ccc(NC(=O)C2CC2)cc1)c1ccc(F)cc1	-1%	-9%	6	-15%	-8%	-5
CCc1ccc(Nc2nnc(SCC(=O)NCCN3C(=O)CSC3=O)s2)cc1	6%	-19%	40*	-1%	-10%	53*
COc1cc(F)ccc1-c1cc(C(=O)NCc2cc(C(F)(F)F)cc(C(F)(F)F)c2)[nH]n1	-2%	.	.	.	.	.
COCCCNc1oc(-c2ccc(COc3ccc(Cl)cc3)o2)nc1C#N	2%	.	.	.	.	.
O=C(N/N=C/c1c[nH]c2ccccc12)c1cccs1	5%	0%	45*	2%	1%	94*
C/C=C/c1ccc(OCC(=O)Nc2ccncc2)c(OC)c1	-2%	7%	21*	-10%	-1%	39*
N#Cc1nc(-c2ccc(F)cc2)oc1NCCN1CCOCC1	-2%	-1%	2	5%	0%	17
Cc1cc(C)c(S(=O)(=O)N2CCCC(C(=O)NCc3cccnc3)C2)c(C)c1 (centres undefined)	-1%	-1%	-5	2%	-4%	-5
CC(=O)c1cccc(NC(=O)c2ccc3ccccc3c2)c1	-1%	-2%	28*	-28%	-7%	.
O=C(NNc1ccccc1[N+](=O)[O-])Nc1ccccc1	1%	-8%	15	5%	-2%	-5
O=C(CCc1nnc(CCCCc2ccccc2)o1)N(CCO)Cc1ccccc1	1%	10%	-2	1%	1%	1
CCCCCCCCN=C(N)c1ccc(C(=O)OCC2CCCCC2)cc1	.	.	-18	.	.	-18
COc1ccc(CNCc2cccc3ccccc23)cc1	0%	3%	-3	-7%	.	12
c1ccc2c(c1)ncn2CCN1CCCCC1	4%	-1%	-1	-7%[9.22 µM]	0%	-1
CCOC(=O)CNC(=O)CNC(=O)c1ccc(OC(C)C)cc1	-1%	0%	24*	-1%	1%	37
SMILES	Tb PYK inh	LmPK inh	CHX counter	NS1 inh	SARS PLP yeast	Shiga toxin inh
CCc1oc2ccccc2c1C(=O)c1cc(I)c(O)c(I)c1	-15%	.	.	.	.	.
Cc1cc(NC2CCCC2)n2ncc(-c3ccccc3)c2n1	-3%	-1%	23*	-7%	-7%	17
COc1cc2ncnc(NCc3ccc(F)cc3)c2cc1OC	1%	-3%	-6	1%	-1%	-4
CCOC(=O)[C@H]1[C@H]2COc3ccc(C)cc3[C@@H]2N2C(=O)CN(CC3CCCO3)C(=O)[C@@]12C (some centres undefined)	9%	.	.	.	-4%	.
CCCn1nnc(NC(=O)c2ccc(F)cc2)n1	0%	-7%	48*	1%	8%	57*
O=c1[nH]c(=S)[nH]c(O)c1N=Nc1ccc2c(c1)OCCO2	?	?	23*	4%	1%	27*
Cc1ccc(-n2ncc(C(=O)NCCN3CCOCC3)c2C2CCN(C(=O)OC(C)(C)C)CC2)c(C)c1	2%	.	.	.	.	.
